Among all 5,500 compounds or so, about 2,000 (36%) were called active. About 18% were inconclusive and are not listed. Cut-off read from the data, not from the text of the source: active = normalized growth mostly below about 0.91 (no sharp cut-off); inconclusive = no clear call, values can overlap the other calls; inactive = mostly above about 0.92. Some of the results follow.
Test: chemical genetic growth profiling, strain panel (AID 1159580);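 note: tested at 20 µM; growth read once vehicle control cultures reached saturation at 30 °C; 1 = growth at the plate median or of vehicle wells; lower values mean less growth of the strain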
Details: growth OD

Measured: normalized growth

C[C@]12CC(=O)C3C(CC[C@@H]4C[C@H](O)CC[C@]34C)C1CC[C@]2(O)C(=O)CO (stereo not given in full)
inactive: S. cerevisiae deletion strains, locus YAL013W, strain DEP1, active compounds read low 0.997 | S. cerevisiae deletion strains, locus YBR021W, strain FUR4, active compounds read low 0.976 | S. cerevisiae deletion strains, locus YBR229C, strain ROT2, active compounds read low 0.99 | S. cerevisiae deletion strains, locus YCL029C, strain bik1, active compounds read low 1.01 | S. cerevisiae deletion strains, locus YDL035C, strain GPR1, active compounds read low 0.996 | S. cerevisiae deletion strains, locus YDL074C, strain BRE1, active compounds read low 0.978 | S. cerevisiae deletion strains, locus YDL101C, strain DUN1, active compounds read low 0.996 | S. cerevisiae deletion strains, locus YDL185W, strain tfp1, active compounds read low 0.977 | S. cerevisiae deletion strains, locus YDL192W, strain arf1, active compounds read low 1 | S. cerevisiae deletion strains, locus YDR101C, strain arx1, active compounds read low 0.978 | S. cerevisiae deletion strains, locus YDR150W, strain NUM1, active compounds read low 0.994 | S. cerevisiae deletion strains, locus YDR162C, strain NBP2, active compounds read low 1.02 | S. cerevisiae deletion strains, locus YDR318W, strain mcm21, active compounds read low 1.01 | S. cerevisiae deletion strains, locus YDR388W, active compounds read low 0.995 | S. cerevisiae deletion strains, locus YDR502C, strain sam2, active compounds read low 1.01 | S. cerevisiae deletion strains, locus YEL061C, strain CIN8, active compounds read low 0.995 | S. cerevisiae deletion strains, locus YER110C, active compounds read low 0.986 | S. cerevisiae deletion strains, locus YER155C, strain BEM2, active compounds read low 0.986 | S. cerevisiae deletion strains, locus YER167W, strain BCK2, active compounds read low 0.992 | S. cerevisiae deletion strains, locus YGL078C, strain dbp3, active compounds read low 0.983 | S. cerevisiae deletion strains, locus YGL086W, strain mad1, active compounds read low 0.97 | S. cerevisiae deletion strains, locus YGL248W, strain PDE1, active compounds read low 1.01 | S. cerevisiae deletion strains, locus YGR135W, strain pre9, active compounds read low 1.03 | S. cerevisiae deletion strains, locus YGR252W, strain gcn5, active compounds read low 1.06 | S. cerevisiae deletion strains, locus YHR030C, strain SLT2, active compounds read low 0.991 | S. cerevisiae deletion strains, locus YHR079C, strain IRE1 (second series), active compounds read low 0.992 | S. cerevisiae deletion strains, locus YHR094C, strain hxt1, active compounds read low 0.986 | S. cerevisiae deletion strains, locus YHR129C, strain ARP1, active compounds read low 0.992 | S. cerevisiae deletion strains, locus YHR200W, strain rpn10, active compounds read low 1.02 | S. cerevisiae deletion strains, locus YIL066C, strain RNR3, active compounds read low 0.998 | S. cerevisiae deletion strains, locus YIL073C, strain SPO22, active compounds read low 1.03 | S. cerevisiae deletion strains, locus YIL125W, strain kgd1, active compounds read low 0.997 | S. cerevisiae deletion strains, locus YIR030C, strain dcg1, active compounds read low 0.991 | S. cerevisiae deletion strains, locus YJL095W, strain BCK1, active compounds read low 1.04 | S. cerevisiae deletion strains, locus YJL134W, strain LCB3, active compounds read low 0.992 | S. cerevisiae deletion strains, locus YJL168C, strain set2, active compounds read low 0.994 | S. cerevisiae deletion strains, locus YJL187C, strain SWE1 (second series), active compounds read low 1 | S. cerevisiae deletion strains, locus YJR043C, strain POL32, active compounds read low 1 | S. cerevisiae deletion strains, locus YJR075W, strain HOC1, active compounds read low 0.997 | S. cerevisiae deletion strains, locus YKL009W, strain mrt4, active compounds read low 1.1 | S. cerevisiae deletion strains, locus YKL068W, active compounds read low 0.994 | S. cerevisiae deletion strains, locus YKL085W, strain MDH1 (second series), active compounds read low 1 | S. cerevisiae deletion strains, locus YKL085W, strain MDH1, active compounds read low 1 | S. cerevisiae deletion strains, locus YKR001C, strain vps1, active compounds read low 0.987 | S. cerevisiae deletion strains, locus YLR039C, strain RIC1, active compounds read low 0.977 | S. cerevisiae deletion strains, locus YLR058C, strain SHM2, active compounds read low 1.01 | S. cerevisiae deletion strains, locus YLR102C, strain apc9, active compounds read low 0.997 | S. cerevisiae deletion strains, locus YLR262C, strain YPT6, active compounds read low 1 | S. cerevisiae deletion strains, locus YLR268W, strain sec22, active compounds read low 0.96 | S. cerevisiae deletion strains, locus YLR330W, strain CHS5, active compounds read low 0.994 | S. cerevisiae deletion strains, locus YLR342W, strain FKS1 (second series), active compounds read low 0.982 | S. cerevisiae deletion strains, locus YLR371W, strain rom2, active compounds read low 0.993 | S. cerevisiae deletion strains, locus YLR418C, strain cdc73, active compounds read low 1.01 | S. cerevisiae deletion strains, locus YML016C, strain PPZ1, active compounds read low 0.991 | S. cerevisiae deletion strains, locus YML032C, strain rad52, active compounds read low 1.04 | S. cerevisiae deletion strains, locus YML124C, strain tub3, active compounds read low 0.998 | S. cerevisiae deletion strains, locus YMR078C, strain ctf18, active compounds read low 0.989 | S. cerevisiae deletion strains, locus YMR223W, strain ubp8, active compounds read low 1.02 | S. cerevisiae deletion strains, locus YMR263W, strain SAP30, active compounds read low 1 | S. cerevisiae deletion strains, locus YMR307W, strain GAS1, active compounds read low 1.07 | S. cerevisiae deletion strains, locus YNL067W, strain RPL9B, active compounds read low 1.01 | S. cerevisiae deletion strains, locus YNL128W, strain TEP1, active compounds read low 0.981 | S. cerevisiae deletion strains, locus YNL153C, strain GIM3, active compounds read low 1.01 | S. cerevisiae deletion strains, locus YNL233W, strain BNI4, active compounds read low 1.01 | S. cerevisiae deletion strains, locus YNL250W, strain rad50, active compounds read low 0.991 | S. cerevisiae deletion strains, locus YNL271C, strain bni1, active compounds read low 0.989 | S. cerevisiae deletion strains, locus YNL298W, strain CLA4, active compounds read low 0.989 | S. cerevisiae deletion strains, locus YNL307C, strain MCK1, active compounds read low 0.983 | S. cerevisiae deletion strains, locus YNL322C, strain KRE1, active compounds read low 0.998 | S. cerevisiae deletion strains, locus YNR052C, strain pop2, active compounds read low 0.991 | S. cerevisiae deletion strains, locus YOL012C, strain htz1 0.641 | S. cerevisiae deletion strains, locus YOL147C, strain pex11, active compounds read low 0.986 | S. cerevisiae deletion strains, locus YOR061W, strain CKA2, active compounds read low 0.995 | S. cerevisiae deletion strains, locus YOR069W, strain VPS5, active compounds read low 0.988 | S. cerevisiae deletion strains, locus YOR136W, strain idh2, active compounds read low 0.973 | S. cerevisiae deletion strains, locus YOR144C, strain elg1, active compounds read low 0.993 | S. cerevisiae deletion strains, locus YOR184W, strain ser1, active compounds read low 1.01 | S. cerevisiae deletion strains, locus YOR316C, strain cot1, active compounds read low 0.993 | S. cerevisiae deletion strains, locus YPL055C, strain LGE1, active compounds read low 1 | S. cerevisiae deletion strains, locus YPR119W, strain clb2, active compounds read low 0.997 | S. cerevisiae deletion strains, locus YPR141C, strain kar3, active compounds read low 0.992 | S. cerevisiae deletion strains, locus YPR163C, strain tif3, active compounds read low 0.996 | S. cerevisiae deletion strains, locus YPR167C, strain met16, active compounds read low 0.981 | S. cerevisiae deletion strains, strain wtn01, active compounds read low 0.943 | S. cerevisiae strains, strain wild type, active compounds read low 1
